The text below walks through data of PubChem BioAssay (NCI).

This assay can be described thus: NCI Yeast Anticancer Drug Screen. Data for the wt2 strain (AID 169).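 Also: 0% = growth of vehicle-treated yeast cultures.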 Particulars: S. cerevisiae wt2 strain growth inhibition, stronger effect = higher value. As for the experimental part:
Growth inhibition of yeast strains with defined genetic alterations is measured as a screen for potential anti-cancer activity. Selected strains with alterations in DNA damage repair or cell cycle control were exposed to compounds and growth inhibition was measured relative to vehicle treated controls. The strain used in this assay is wt2

The structures appear in SMILES notation. Compounds without any hit were thinned out: in the full panel of roughly 79,000, 15% have a hit. Unmarked numbers belong to inactive results. The source made the active and inactive calls. Rule as the data show it: active = growth inhibition above about 70%; inactive = the rest.

For the molecule `O=C(OCCN1CCCCCC1)C(c1ccsc1)C1CCCCC1` (stereo not given), the growth inhibition by setting is: (at 1.2 µM) 6%; (at 3.7 µM) 17%; (at 11.0 µM) 22%; (at 33.0 µM) 39%; (at 100.0 µM) 72% (active).
The like results for `O=S(=O)(CCCl)c1ccccc1Cl` were, in that order, 8%, 32%, 64%, 98% (active) and 99% (active).
With `CCCS(=O)(=O)Nc1ccc(Nc2c3ccccc3nc3ccccc23)c(OC)c1`, the growth inhibition (at 1.2 µM) is -37%; the growth inhibition (at 3.7 µM) was -40%; the growth inhibition (at 11.0 µM) is -41%; the growth inhibition (at 33.0 µM) is -10%; the growth inhibition (at 100.0 µM) was 69%.
The like results for `[O-][n+]1c2ccc(O)cc2nc2ccc(Br)cc21` were, in that order, 3%, -40%, 25%, 60% and 80% (active).
The like results for `CCCCCCCCCCC1CCC(=O)O1` (stereo not given) were, in that order, -1%, 8%, 0%, 4% and 99% (active).
The like results for `COC1C=COC2(C)Oc3c(C)c(O)c4c(c3C2=O)/C(=N/C2CCC(O)OC2C)C=C(NC(=O)/C(C)=C\C(=O)C2CC2C(O)C(C)C(O)C(C)C(OC(C)=O)C1C)C4=O` (stereo not given) were, in that order, -1%, 1%, 0%, 28% and 94% (active).
As for `C=CC(C)(O)CCC1C(=C)C(O)CC2C(C)(C)CCCC12C` (stereo not given), the growth inhibition is, setting by setting: (at 1.2 µM) -2%; (at 3.7 µM) -12%; (at 11.0 µM) -13%; (at 33.0 µM) 28%; (at 100.0 µM) 69%.
For `C#CCCCc1ccccc1`, in that order: -52%, -55%, -54%, -31% and 14%.
